Assay outcomes: PubChem BioAssay, National Center for Advancing Translational Sciences (NCATS)
RORg inh = inhibitors of mouse ROR gamma transcriptional activity | P51450 | Drosophila S2 Gal4-RORgamma UAS-luciferase reporter, 20 h | Potency, µM (doses to about 53.6 µM), for the others: at the highest dose activity change, negative = inhibition, hits mostly inhibitors | 310,000 compounds, 5.4% hits; note: potency is the fitted concentration of half-maximal effect; nearly all actives have a fitted effect of over 60% in size
Target sequence (P51450 whole entry, looked up, the tested form may be a part): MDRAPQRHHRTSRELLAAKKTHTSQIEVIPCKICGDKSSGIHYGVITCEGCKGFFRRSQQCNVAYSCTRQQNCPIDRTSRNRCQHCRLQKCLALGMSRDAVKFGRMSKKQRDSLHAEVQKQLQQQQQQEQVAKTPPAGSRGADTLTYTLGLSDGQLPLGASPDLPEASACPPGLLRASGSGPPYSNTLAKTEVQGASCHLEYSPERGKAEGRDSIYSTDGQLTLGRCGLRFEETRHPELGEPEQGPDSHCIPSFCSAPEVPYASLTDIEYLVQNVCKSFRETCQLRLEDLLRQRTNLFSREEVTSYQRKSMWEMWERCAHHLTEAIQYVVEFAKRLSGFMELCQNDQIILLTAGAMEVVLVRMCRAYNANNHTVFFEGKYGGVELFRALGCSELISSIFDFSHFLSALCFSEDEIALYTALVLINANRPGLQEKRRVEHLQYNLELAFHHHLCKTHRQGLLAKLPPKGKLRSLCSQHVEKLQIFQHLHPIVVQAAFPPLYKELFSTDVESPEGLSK
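Read-out: Photinus luciferase luminescence; inhibitors lower reporter signal. Insect Schneider cells with Gal4-ROR gamma fusion under metallothionein promoter, UAS reporter; 700 uM final copper sulfate induction, 20 hr, ambient temperature.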
IL-1B inflam inh = blocks inflammasome-driven IL-1 beta release | activity change, % at 57.5 µM | 360,000 compounds, 4.7% hits | THP-1 LPS/ATP IL-1B secretion, AlphaLISA, 16 h; hits give low values; in the data active = activity change below about -50%; inconclusive = mostly about -30% to -49%
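Secreted IL-1B measured by AlphaLISA bead assay after 16 h compound exposure of THP-1 cells; compounds (final up to 57.5 uM) added 1 h before LPS (250 ng/mL) and ATP (1.25 mM) stimulation; lower signal means less secretion.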
TDP1 cell noCPT = qHTS for Inhibitors of human tyrosyl-DNA phosphodiesterase 1 (TDP1): qHTS in cells in absence of CPT | Potency, µM (series often up to 46.2 µM), for inactives: at the highest dose activity change, negative = growth inhibition, hits mostly inhibitors | DT40 Tdp1-/- hTDP1 cells, no CPT, ATP luminescence, 48 h | 420,000 compounds, 15% hits; note: potency is the fitted concentration of half-maximal effect; nearly all actives have a fitted effect of over 55% in size
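Readout: luminescence from CellTiter-Glo after 30 min in the dark at RT. Cells: DT40 Tdp1-/- with stable hTDP1, 400/well. Exposure: compounds alone, ≥48 hr, 37 °C.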
DT40 TDP1 CPT = growth inhibition of DT40 Tdp1-/-;hTDP1 cells with camptothecin (screen for TDP1 inhibitors) | chicken DT40 Tdp1-/-;hTDP1 cells + 20 nM CPT, ATP luminescence, 48 h | Potency, µM (series often up to 46.2 µM), without a hit: top-dose activity change, negative = growth inhibition, most hits filed as inhibitors | 420,000 compounds, 12% hits | AID 686979; note: potency is the fitted concentration of half-maximal effect; nearly all actives have a fitted effect of over 55% in size
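Cell growth measured by CellTiter-Glo luminescence after a minimum 48 h, 37 C compound exposure with 20 nM CPT in Tdp1-knockout DT40 cells stably expressing hTDP1, seeded 400/well; qHTS titration format.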
LDHA block = LDHA (human) enzyme inhibition; purified LDHA, NADH/diaphorase-resazurin fluorescence; hits give low values; 480,000 compounds, 0.15% hits; P00338; activity change, % (values are at about 110 or 230 µM); in the data active = activity change below about -30%; inconclusive = mostly about -25% to -30%;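 note: plate controls were DMSO wells for no effect and wells without enzyme for full effect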
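Enzyme activity of human lactate dehydrogenase 5 (2 nM; 0.06 mM NADH, 0.2 mM pyruvate, 5 min, RT) is measured via a resazurin/diaphorase fluorescence readout of residual NADH.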
Gal4-VP16 FLuc = inhibits Gal4-VP16 luciferase reporter, ROR gamma counter-screen; Drosophila S2 Gal4-VP16 UAS-luciferase, luminescence, 20 h; Potency, µM (highest dose often 53.6 µM), for the others: at the highest dose activity, negative = inhibition, actives largely listed as inhibitors; 310,000 compounds, 3.5% hits; AID 2546;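 note: Gal4-VP16 expression switched on by copper sulfate through the metallothionein promoter; potency is the fitted concentration of half-maximal effect; nearly all actives have a fitted effect of over 50% in size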
Numbers without * were called inactive. Compounds with a hit are over-represented: about 18% of the library has one in this group of screens. Unless noted, calls come from the whole dose curve; as a rule, active = well fitted curve in the direction sought with a large enough effect; inconclusive = small, poorly fitted or top-dose-only effect, or another doubt; inactive = no such curve, though single readings can be large; an effect the other way counts as inactive or inconclusive. Unless noted, % is set by controls: 0 for no effect and ±100 for the full control effect.

`CCN(CC)S(=O)(=O)c1ccc(N/N=C(/C)c2cccs2)c([N+](=O)[O-])c1` gave LDHA block 3.
For COCCn1cnc2c1c(=O)n(CC(=O)Nc1ccccc1C)c(=O)n2CC(C)C the results were LDHA block -4.
`CCCn1c(N(C)Cc2ccccc2)nc2c1c(=O)n(C)c(=O)n2C` gave LDHA block 1.
`CC(C)Cc1ccc(CN2CCCC(NC(=O)c3cccc(-n4cnnc4)c3)C2)cc1` (stereo unspecified) gave RORg inh inconclusive, IL-1B inflam inh -51*, TDP1 cell noCPT 23µM*, DT40 TDP1 CPT 21µM*, LDHA block 0 and Gal4-VP16 FLuc -12%.
`CC1=C(c2ccc(Cl)cc2)[N+](=O)C(C)(c2ccccc2)N1[O-]` (stereo unspecified) gave LDHA block 2.
`Cc1cc(NC(=O)c2ccc(S(=O)(=O)N3CCc4ccccc43)cc2)no1` gave RORg inh 11µM*, IL-1B inflam inh 16, TDP1 cell noCPT -10%, DT40 TDP1 CPT -13%, LDHA block -3 and Gal4-VP16 FLuc inconclusive.
Screening C/C(=N\NC(=O)c1cccs1)c1c(O)cc(C)oc1=O returned RORg inh 4.5µM*, IL-1B inflam inh 1, TDP1 cell noCPT 1%, DT40 TDP1 CPT -13%, LDHA block 0 and Gal4-VP16 FLuc 5µM*.
For Cc1ccc(S(=O)(=O)N2[C@H](CC(=O)c3ccccc3)OC[C@@H]2C(C)C)cc1 the results were IL-1B inflam inh 1, TDP1 cell noCPT inconclusive, DT40 TDP1 CPT inconclusive and LDHA block -8.
`COc1cc(CNCCCN2CCOCC2)ccc1OCC(=O)Nc1cccc(C(F)(F)F)c1` gave RORg inh -4%, IL-1B inflam inh inconclusive, TDP1 cell noCPT inconclusive, DT40 TDP1 CPT inconclusive, LDHA block -4 and Gal4-VP16 FLuc -15%.
For CNCC12CC3CC(CC(C3)C1)C2 the results were LDHA block -4.
Cc1ccc(NC2=C(Cl)C(=O)OC2OC(=O)c2ccco2)cc1C (stereo unspecified) was read as RORg inh -22%, IL-1B inflam inh -87*, TDP1 cell noCPT inconclusive, DT40 TDP1 CPT inconclusive, LDHA block 1 and Gal4-VP16 FLuc inconclusive.
Screening CN(c1ccc(C(=O)N2CCN(Cc3ccccc3)CC2)cc1)S(=O)(=O)c1ccccc1 returned RORg inh 36%, IL-1B inflam inh inconclusive, TDP1 cell noCPT 15µM*, DT40 TDP1 CPT -28%, LDHA block -4 and Gal4-VP16 FLuc -2%.
`O=c1oc2ccccc2c(N2CCN(c3ccc(F)cc3)CC2)c1CN1CCCC1` gave TDP1 cell noCPT 16µM*, DT40 TDP1 CPT inconclusive and LDHA block 4.
Screening Cc1ccc(-c2ccc(/C=N/NC(=O)Cc3nnc(N)s3)o2)cc1Cl returned RORg inh 24%, IL-1B inflam inh 0, TDP1 cell noCPT -29%, DT40 TDP1 CPT inconclusive, LDHA block -3 and Gal4-VP16 FLuc 4%.
Screening Oc1ccc(CNc2ccc(F)cc2)c2cccnc12 returned RORg inh 11µM*, IL-1B inflam inh -3, TDP1 cell noCPT 1.6µM*, DT40 TDP1 CPT 2.9µM*, LDHA block 23 and Gal4-VP16 FLuc inconclusive.
Cc1cc2nc(COC(=O)c3ccc(NC(=O)c4ccc(F)cc4)cc3)cc(=O)n2o1 was read as LDHA block -2.
Screening CN(C)CCCn1c(-c2ccc(COc3ccc(Br)cc3)o2)n[nH]c1=S returned LDHA block -6.
COc1ccc(OCCCC(=O)N(C)CC(=O)Nc2c(C)cccc2C)cc1 was read as IL-1B inflam inh 3, TDP1 cell noCPT -6%, DT40 TDP1 CPT -11% and LDHA block -4.
For Cc1cccc(C)c1NC(=O)/C(C#N)=C/c1cccs1 the results were RORg inh -7%, IL-1B inflam inh -10, TDP1 cell noCPT inconclusive, DT40 TDP1 CPT 12µM*, LDHA block -6 and Gal4-VP16 FLuc -4%.
`Cc1ccc(/C=N/N=C/c2ccc(C)s2)s1` gave RORg inh 7.9µM*, IL-1B inflam inh -24, TDP1 cell noCPT inconclusive, DT40 TDP1 CPT inconclusive, LDHA block -6 and Gal4-VP16 FLuc -24%.
Screening O=C(CCNC(=O)C1CCN(S(=O)(=O)c2ccccc2)CC1)NCCc1cccc(F)c1 returned RORg inh -2%, IL-1B inflam inh 0, TDP1 cell noCPT 26µM*, DT40 TDP1 CPT inconclusive, LDHA block -5 and Gal4-VP16 FLuc 2%.
O=C(CN1C(=O)CCc2cc(S(=O)(=O)N3CCOCC3)ccc21)NCc1ccccc1Cl was read as TDP1 cell noCPT -14%, DT40 TDP1 CPT 0% and LDHA block -3.
For O=C(OCn1ncc(Cl)c(Cl)c1=O)c1ccc(F)cc1 the results were RORg inh inconclusive and Gal4-VP16 FLuc 6.3µM*.
`CCCSc1ncc(Cl)c(C(=O)N(Cc2cccc(Cl)c2)C2CCS(=O)(=O)C2)n1` (stereo unspecified) gave TDP1 cell noCPT 16µM*, DT40 TDP1 CPT 23µM* and LDHA block -2.
Screening O=C(O)c1ccccc1C(=O)Nc1cc(-c2ccccc2)[nH]n1 returned RORg inh 3%, IL-1B inflam inh 0, TDP1 cell noCPT -13%, DT40 TDP1 CPT 12%, LDHA block -1 and Gal4-VP16 FLuc -2%.
NC(=O)CCNc1ccccc1 was read as LDHA block 1.
CN(C)Cc1cc(O)c(CN(C)C)cc1O was read as RORg inh -19%, IL-1B inflam inh 7, TDP1 cell noCPT 3.7µM*, DT40 TDP1 CPT 2.6µM*, LDHA block -5 and Gal4-VP16 FLuc -1%.
For Cc1ncc(-c2ccc(S(=O)(=O)Nc3ccc(Br)cc3F)cc2)o1 the results were LDHA block 3.
`O=C(c1cc2ccccc2oc1=O)N1CCN(c2ccccc2)CC1` gave LDHA block -21.
`CN(Cc1cnccn1)Cc1cn(Cc2ccccc2)nc1-c1ccc2c(c1)OCO2` gave RORg inh 28%, IL-1B inflam inh 30, TDP1 cell noCPT -2%, DT40 TDP1 CPT 10%, LDHA block 4 and Gal4-VP16 FLuc 3%.
CCN(CC)CCOc1c(C)cccc1Cl was read as RORg inh 0%, IL-1B inflam inh 13, TDP1 cell noCPT 10%, DT40 TDP1 CPT 0%, LDHA block -6 and Gal4-VP16 FLuc -1%.
Cc1ccc(NCc2nc3ccccc3n2C)c(C)c1 was read as RORg inh 13µM*, IL-1B inflam inh -17, TDP1 cell noCPT inconclusive, DT40 TDP1 CPT inconclusive, LDHA block 0 and Gal4-VP16 FLuc 10µM*.
